Among the data in PubChem BioAssay (NCI) are growth values, retold here.

Holding throughout (experiment): NCI-60 one-dose screen, 48 h (100 = growth as untreated, 0 = no growth, -100 = all killed)
Common to all, as to conditions: 10 µM unless noted

In assay [1] the test system is NCI-H23 lung.
Assay [2] relates to NCI-H226 lung.
Assay [3] has as its system NCI-H322M lung.
The test system of assay [4] is HOP-62 NSCLC.
Assay [5] has as its system NCI-H460 lung.
Assay [6] deals with HOP-92 NSCLC.
Assay [7] deals with NCI-H522 lung.
In assay [8] the test system is A549/ATCC NSCLC.
In assay [9] the test system is 786-0 renal.
Assay [10] has as its system COLO 205 colon.
Assay [11] deals with DU-145 prostate.
The subject of assay [12] is K-562 leukemia.
Assay [13] concerns MALME-3M melanoma.
Assay [14] concerns MDA-MB-231 breast.
The subject of assay [15] is RXF 393 renal.
Assay [16] concerns SF-268 CNS.
The subject of assay [17] is SF-295 CNS.
The test system of assay [18] is SF-539 CNS.
For assay [19], the system named is UACC-257 melanoma.
Assay [20] has as its system M14 melanoma.

This is part of a sample that, as a whole, favours compounds with a hit. Of some 83,000 tested, about 20% had one in any assay.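 Step 1: grow cells in 96-well plates. Step 2: add test compound at a single concentration. Step 3: incubate 48 h. Step 4: record percent growth.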 Values without a mark were called inactive. Activity calls are given as the source filed them. Rule for the calls: active = growth percent below 10; inactive = the rest.

Turning to `CC(C)C1C2=C(NCCN1C(=O)c1ccncc1)C(C)(C)N(Cc1ccccc1)C2=O` (stereo not drawn), the growth is 99.6% in assay [1]; 107% in [2]; 110% in assay [3]; 103% in [4]; 116% in assay [5]; 103% in assay [6]. Moreover, the growth in [7] was 80.9%; in assay [8], 95.2%; in assay [9], 105%; in assay [10] it was 109%; in assay [11] it was 105%; in [12], 98.1%. In addition, the growth was 96.6% in [13]; 100% in [14]; 126% in assay [15]; 96.9% in assay [16]; 96.5% in [17]; 108% in [18]. Also, the growth in assay [19] was 105%.
Turning to `O=[N+]([O-])c1ccccc1Nc1ccc2ccccc2c1`, the growth is 97.7% in [1]; 97.1% in assay [2]; 108% in assay [3]; 82.7% in assay [4]; 84.4% in assay [5]; 82.9% in [6]. For the same compound, the growth was 87.8% in [7]; 47.8% in assay [8]; 83.5% in assay [9]; 72.5% in [10]; 107% in assay [11]; 84.8% in assay [12]. The growth in assay [13] is 106%; in [14] it was 91.9%; in assay [15] it was 133%; in assay [16], 95.5%; in assay [17] it was 98.3%; in assay [18] it was 97%. The growth in [19] is 92.8%.
On to `O=C1C=C(SCCO)C(=O)c2ccccc21`, for which the growth in [1] is -39% (active); in assay [2], 95.6%; in [3], 69.6%; in assay [4], -46.9% (active); in assay [5], 9.52% (active); in [6], 94.3%. Further, the growth in assay [7] was 21.6%; in assay [8] it was 68.1%; in assay [9], 70.3%; in assay [10], 76.3%; in assay [11], -96.7% (active); in assay [12], -38.4% (active). Moreover, the growth in assay [13] was -68.1% (active); in assay [14], 40.2%; in [15] it was 42.4%; in assay [16] it was 27.2%; in assay [17], -77.4% (active); in [18], -77.1% (active). Further, the growth in assay [19] is 66.7%.
On to `Brc1ccc(Nc2nc(Nc3cnc4ccccc4c3)c3[nH]cnc3n2)cc1`, for which the growth in assay [1] was 76%; in assay [2] it was 64.1%; in assay [3], 105%; in [4], 64.6%; in assay [5], 65%; in assay [6], 26%. Further, the growth was 54.2% in [7]; 79.6% in assay [8]; 49.4% in assay [9]; 90.4% in assay [10]; 81.3% in assay [11]; 79.7% in [12]. Also, the growth in assay [13] was 105%; in assay [14], 53.8%; in assay [15] it was 75.8%; in assay [16], 76.6%; in assay [17], 84.7%; in assay [18], 87.4%. For the same compound, the growth in assay [19] is 90.3%.
`CCn1cc(C(=O)O)c(=O)c2cc(F)c(N3CCN(CC(=O)Nc4ccccc4)C(C)C3)c(F)c21` (stereo not drawn): the growth in assay [1] was 91.3%; in [2] it was 100%; in assay [3] it was 85.7%; in [4] it was 101%; in assay [5], 99.2%; in assay [6] it was 97%. Moreover, the growth was 92.5% in assay [7]; 97.9% in [8]; 92.5% in assay [9]; 106% in assay [10]; 104% in assay [11]; 87.1% in assay [12]. Moreover, the growth was 97.9% in [13]; 87.1% in assay [14]; 101% in assay [15]; 93.7% in [16]; 95.3% in [17]; 99.1% in assay [18]. For the same compound, the growth in assay [19] was 102%; in assay [20], 105%.
As to `O=C(O)CCCCCCCCCCN1C(=O)/C(=C2/C(=O)N(CC(=O)O)c3ccc(Br)cc32)SC1=S`, the growth is 92.8% in [1]; 98.1% in assay [2]; 97% in assay [3]; 102% in assay [4]; 105% in assay [5]; 80.7% in assay [6]. Also, the growth in [7] was 90.1%; in assay [8] it was 92%; in [9], 54.7%; in [10], 110%; in assay [11], 106%; in assay [12], 69.6%. Moreover, the growth in assay [13] is 96.9%; in [14], 92.3%; in assay [15], 113%; in assay [16], 96.9%; in assay [17], 103%; in assay [18], 104%. Also, in assay [19], the growth was 97.9%.
`Oc1ccc(-c2nc3ccc4[nH]ncc4c3c3c2CCCC3)c(F)c1`: the growth was 29.5% in [1]; 56.4% in assay [2]; 37.8% in assay [3]; 35.7% in assay [4]; 29% in assay [5]; 68.9% in assay [6]. The growth in [7] was -4.04% (active); in assay [8], 15.7%; in [9] it was 29.4%; in assay [10], 77.4%; in [11], 37%; in [12], 19.5%. For the same compound, the growth in [13] was 24.9%; in [14] it was 59.9%; in assay [15], 16%; in assay [16] it was 36.5%; in assay [17], 43.6%; in assay [18], 15.6%. Further, the growth in assay [19] was 44.5%.
Take `O=c1oc2c(cnc3ccccc32)cc1-c1cccc(Cl)c1`: the growth in assay [1] is 101%; in assay [2], 96.2%; in assay [3], 104%; in [4], 113%; in assay [5] it was 106%; in [6], 81.7%. For the same compound, the growth in assay [7] is 101%; in [8], 104%; in assay [9], 106%; in assay [10], 118%; in assay [11], 108%; in assay [12], 89%. The growth was 103% in [13]; 97.6% in assay [14]; 112% in assay [15]; 98.8% in assay [16]; 101% in assay [17]; 95.2% in assay [18]. Also, the growth in assay [19] is 101%.
